PubChem BioAssay
For part of these data: Measured potencies and affinities stand elsewhere. Inconclusive results are not listed. Some of the results follow. Active and inactive are the calls of the source. Unless noted, the rule behind the calls is not given here.

Legend:
[1] = IOSE-T80 viability loss, PAX8-independent line – cell-based, cherry-pick, selectivity assay for PAX8 inhibitor project, dose response (AID 687032;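 active = fitted half-maximal concentration for viability loss no higher than twice the top valid dose, in every repeat run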;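 note: cells exposed to compound for 96 h before reading; 0% = neutral control wells and -100% = 2 µM mitoxantrone kill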)
[2] = general cell-killing toxicity readout – plate reader, dry powder samples, cytotoxicity control for PAX8 inhibitor project, dose response (AID 743021)
[3] = toxicity toward immortalized ovarian surface epithelium – cell-based, plate reader, dry powder samples, cytotoxicity control for PAX8 inhibitor project, dose response (AID 743045);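 note: 0% = neutral control median and -100% = positive control median; more negative values mean more cell killing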
[4] = small-molecule DNA binding by polarization – biochemical, fluorescence polarization, cherry-pick, counter-screen for EWS/Fli inhibitor project, dose response (AID 720586;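 active = fitted curve reaches a 35% signal fall AC35 below twice the sample's top valid tested dose, actives reach about 48 µM in these data; inactive = the rest, including activity in the rising direction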;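 note: 0% = neutral control median and -100% = 10 µM mitoxantrone control median; lower polarization ratio signals compound binding to DNA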)
[5] = CMV-driven luciferase expression suppression in HEK293 – cell-based, luminescence, dry powder, counter-screen for Pax8 inhibitor project, dose response (AID 743020;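 active = signal-lowering compounds whose fitted half-maximal concentration is at or below twice the top tested dose in every run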;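 note: HEK293 cells stably expressing the CMV luciferase reporter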)
[6] = A2780 cell killing – plate reader, dry powder samples, cytotoxicity control, dose response (AID 743046);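 note: 0% = neutral control wells and -100% = cytotoxic reference compound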
[7] = OVCAR-3 cell viability loss – plate reader, dry powder samples, PAX8 inhibitor project, dose response (AID 743044); conditions: max activity: at 35 µM, hits give low values unless noted
[8] = IGROV1 cell killing – plate reader, dry powder samples, PAX8 inhibitor project, dose response (AID 743043);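 note: more negative means fewer viable cells or more cytotoxicity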
[9] = OVCAR8 cell viability loss – plate reader, dry powder samples, PAX8 project, dose response (AID 743197)
[10] = toxicity toward HepG2 liver cells – cell-based, plate reader, cherry-pick, antagonist series, cytotoxicity control, dose response (AID 743416);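 note: 0% = neutral control wells and -100% = positive control wells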
[11] = A549 cell cytotoxicity, dose response, cytotoxicity control, plate reader, cherry-pick, antagonist series (AID 743412);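 note: 0% = neutral control wells and -100% = positive control wells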

C[C@@H]1CN([C@H](C)CO)C(=O)c2cc(NS(=O)(=O)c3ccc(Cl)cc3)ccc2O[C@@H](C)CCCCO[C@H]1CN(C)C(=O)Nc1ccc(C(F)(F)F)cc1
inactive: outcome [1] | outcome [2] | outcome [3]

C#CCN(C[C@@H]1[C@@H](OC(=O)NCc2ccccc2F)[C@@H](OC(=O)NCc2ccccc2F)Cn2c(=O)ccc(=O)n21)S(=O)(=O)c1ccc(C)cc1
inactive: outcome [1] | outcome [2]

CC(=O)Nc1ccc(S(=O)(=O)Nc2ccc(N3CCCCC3)cc2)cc1
inactive: AC35 [4]

C[C@@H]1CCCCO[C@H](CN(C)C(=O)Nc2cccc3ccccc23)[C@H](C)CN([C@@H](C)CO)C(=O)c2cc(NS(=O)(=O)c3ccc(Cl)cc3)ccc2O1
inactive: outcome [1] | outcome [5] | outcome [3] | outcome [6]

C[C@H]1CCCCO[C@H](CN(C)C(=O)Nc2cccc3ccccc23)[C@@H](C)CN([C@@H](C)CO)C(=O)c2cc(NS(=O)(=O)c3ccc(Cl)cc3)ccc2O1
inactive: outcome [1] | outcome [5] | outcome [2] | max activity [7] -25.9% | outcome [3] | outcome [6]

C[C@H](CO)N1C[C@H](C)[C@@H](CN(C)S(=O)(=O)c2ccc(-c3ccccc3)cc2)OCc2cn(nn2)CCCC1=O
inactive: outcome [1] | outcome [5] | outcome [8] | max activity [7] -33.1% | outcome [3] | outcome [6] | outcome [9]

COc1cccc(-c2ccc3c(c2)[C@H]2[C@H](CCN2S(=O)(=O)c2ccccc2F)[C@@H](CO)N3)c1
inactive: outcome [1] | outcome [5] | outcome [2] | outcome [3] | outcome [6]

C[C@H]1CN([C@@H](C)CO)C(=O)Cc2cc(NC(=O)NC3CCCCC3)ccc2O[C@@H]1CN(C)Cc1ccc(-c2ccccc2)cc1
inactive: outcome [1] | outcome [5] | outcome [8] | max activity [7] 18.6% [at 1 µM, hits give low values] | outcome [3] | outcome [6] | outcome [9]

COc1ccc(S(=O)(=O)N(C)C[C@@H]2OCCCC[C@H](C)Oc3ccc(NS(=O)(=O)c4ccccc4)cc3C(=O)N([C@H](C)CO)C[C@H]2C)cc1
inactive: outcome [1] | outcome [5] | outcome [2] | outcome [3] | outcome [6]

C[C@@H]1CN([C@@H](C)CO)C(=O)Cc2cc(NC(=O)CCCCCC(=O)Nc3ccccc3N)ccc2O[C@@H]1CN(C)Cc1ccc(C(F)(F)F)cc1
inactive: outcome [1] | outcome [5] | outcome [8] | outcome [3] | outcome [6]

COc1ccc(S(=O)(=O)Nc2ccc3c(c2)C(=O)N([C@@H](C)CO)C[C@H](C)[C@@H](CN(C)C(=O)Nc2ccc(F)cc2)OCCCC[C@H](C)O3)cc1
inactive: outcome [1] | outcome [5] | outcome [8] | max activity [7] -15.3% | outcome [3] | outcome [6] | outcome [9]

CN(CCO)c1ccc(/C=N/Nc2nncc3ccccc23)cc1
inactive: AC35 [4]

C[C@@H]1CCCCO[C@H](CN(C)S(=O)(=O)c2ccc(F)cc2)[C@H](C)CN([C@@H](C)CO)C(=O)c2cc(NS(=O)(=O)c3ccc(Cl)cc3)ccc2O1
inactive: outcome [1] | outcome [5] | outcome [8] | max activity [7] -28.2% | outcome [3] | outcome [6] | outcome [9]

C[C@@H]1CN([C@@H](C)CO)C(=O)c2cc(NS(=O)(=O)c3ccccc3)ccc2O[C@@H]1CN(C)Cc1ccc(C(=O)Nc2ccccc2N)cc1
inactive: AC35 [4]

O=C(CN1C(=O)c2ccccc2S1(=O)=O)c1ccc2c(c1)OCCO2
inactive: outcome [1] | outcome [5] | outcome [2] | outcome [10]

CN1c2ccc(-c3cccc(C#N)c3)cc2[C@H]2[C@H](CCN2S(=O)(=O)c2ccccc2F)[C@H]1CO
inactive: outcome [1] | outcome [2] | outcome [3]

COC(=O)C[C@@H]1CC[C@@H]2[C@H](COc3ccc(NC(=O)c4cccc(F)c4)cc3C(=O)N2C)O1
inactive: AC35 [4]

COc1ccccc1C#Cc1ccc2c(c1)O[C@@H](CN(C)Cc1ccncc1)[C@H](C)CN([C@H](C)CO)S2(=O)=O
inactive: outcome [1] | outcome [5] | outcome [3] | outcome [6]

C[C@@H]1CCCCO[C@@H](CN(C)Cc2ccc(Cl)c(Cl)c2)[C@@H](C)CN([C@@H](C)CO)C(=O)c2cc(NC(=O)Nc3ccccc3)ccc2O1
inactive: outcome [1] | outcome [5] | outcome [2] | outcome [3] | outcome [6] | outcome [9]

C[C@H](CO)N1C[C@H](C)[C@@H](CN(C)C(=O)c2ccc3c(c2)OCO3)Oc2cc(C#Cc3ccccc3F)ccc2S1(=O)=O
inactive: outcome [1] | outcome [2] | outcome [8] | max activity [7] -4.28% | outcome [3] | outcome [6] | outcome [9]

N#C[C@@H]1[C@H](c2ccc(C#Cc3cccc(F)c3)cc2)[C@@H](CO)N1C(=O)C1CCCC1
inactive: outcome [11]

COc1ccc(NC(=O)c2c(Nc3ccccc3)sc(C(=O)c3ccc(F)cc3)c2N)cc1
inactive: outcome [5] | outcome [2]

Cn1c(CCN2CCCC2)nc2cc(NS(=O)(=O)c3ccccc3)ccc21
inactive: outcome [5] | outcome [2]

CCc1cc(-c2n[nH]c(C)c2-c2nc3ccccc3n2C)c(O)cc1O
inactive: outcome [5] | outcome [2]

C[C@@H]1CN([C@@H](C)CO)C(=O)Cc2cc(NC(=O)CCC(F)(F)F)ccc2O[C@H]1CN(C)Cc1ccc(-c2ccccc2)cc1
inactive: outcome [5] | outcome [2] | outcome [8] | max activity [7] -2.75% [at 16 µM, hits give low values] | outcome [3] | outcome [6] | outcome [9]

COc1cccc2c1C(=O)c1c(O)c3c(c(O)c1C2=O)CC(O)(C(=O)CO)CC3OC1CC(N(C)C)C(O)C(C)O1 (stereo not drawn)
inactive: outcome [5] | outcome [2]

C[C@@H]1CN([C@@H](C)CO)C(=O)Cc2cc(NC(=O)NC3CCCCC3)ccc2O[C@@H]1CN(C)Cc1ccc(-c2ccccc2)cc1
inactive: outcome [5] | outcome [2] | outcome [8] | max activity [7] 0% [hits give low values] | outcome [3] | outcome [9]

O=C(Nc1ccc(N2CCN(C(=O)c3ccccc3)CC2)cc1)c1ccc([N+](=O)[O-])o1
inactive: outcome [5] | outcome [2]

C[C@@H]1CCCCO[C@@H](CN(C)Cc2ccc(C(F)(F)F)cc2)[C@@H](C)CN([C@@H](C)CO)C(=O)c2cc(NS(=O)(=O)c3ccccc3)ccc2O1
inactive: outcome [5] | outcome [2] | outcome [8] | max activity [7] 24.1% [at 0.26 µM, hits give low values] | outcome [3] | outcome [6]

O=S(=O)(c1ccccc1F)N1CC[C@@H]2[C@@H](CO)Nc3ccc(C4=CCCCC4)cc3[C@@H]21
inactive: outcome [5] | outcome [2] | outcome [8] | max activity [7] 10.3% [at 4.2 µM, hits give low values] | outcome [3] | outcome [6] | outcome [9]

O=C(Nc1cccc(Cl)c1)Nc1nnc(-c2ccncc2)s1
inactive: outcome [5] | outcome [2]

O=C(Nc1ccc(Cl)c(Cl)c1)N[C@@H]1CC[C@H](CCn2cc(C3CCCCC3)nn2)O[C@H]1CO
inactive: outcome [5] | outcome [2] | outcome [8] | max activity [7] -6.27% [at 16 µM, hits give low values] | outcome [3] | outcome [6] | outcome [9]

COc1ccc(/C=N/NC(=O)c2[nH]c3ccc(Br)cc3c2-c2ccccc2)cc1
inactive: outcome [5] | outcome [2]

C[C@H](CO)N1C[C@H](C)[C@@H](CN(C)S(=O)(=O)c2ccc(Cl)cc2)OCCCC[C@H](C)Oc2ccc(NS(=O)(=O)c3ccc(Cl)cc3)cc2C1=O
inactive: outcome [5] | outcome [2] | outcome [8] | max activity [7] -14.4% [at 8 µM, hits give low values] | outcome [3] | outcome [6] | outcome [9]

C[C@@H]1CN([C@H](C)CO)C(=O)c2cc(NC(=O)Nc3ccc(F)cc3)ccc2O[C@@H](C)CCCCO[C@@H]1CN(C)Cc1ccc2c(c1)OCO2
inactive: outcome [5] | outcome [2] | outcome [8] | max activity [7] -19.6% [at 4.2 µM, hits give low values] | outcome [3] | outcome [6]

CC(=O)[C@@]1(O)Cc2c(O)c3c(c(O)c2[C@H](O[C@H]2C[C@H](N)[C@H](O)[C@H](C)O2)C1)C(=O)c1ccccc1C3=O
inactive: outcome [5] | outcome [2]

C[C@@H]1CCCCO[C@H](CN(C)Cc2ccc(Cl)c(Cl)c2)[C@H](C)CN([C@@H](C)CO)C(=O)c2cc(NC(=O)Nc3ccccc3)ccc2O1
inactive: outcome [5] | outcome [2] | outcome [8] | max activity [7] 4.55% | outcome [3] | outcome [6] | outcome [9]

CCOc1ccc(NC(=O)Nc2cc(OCC(F)(F)F)cc(OCC(F)(F)F)c2)cc1
inactive: outcome [5] | outcome [2]

O=C(Nc1cccc(NC(=O)c2cccs2)c1)c1ccc([N+](=O)[O-])o1
inactive: outcome [5] | outcome [2]

COc1cccc(S(=O)(=O)N2CC[C@H]3[C@@H](CO)N(C)c4ccc(C#Cc5ccc(F)cc5)cc4[C@H]32)c1
inactive: outcome [5] | outcome [2] | outcome [8] | max activity [7] -17.2% | outcome [3] | outcome [6] | outcome [9]

Cc1noc(C)c1S(=O)(=O)N(C)C[C@@H]1OCCCC[C@H](C)Oc2ccc(NS(=O)(=O)c3ccc(Cl)cc3)cc2C(=O)N([C@H](C)CO)C[C@@H]1C
inactive: outcome [5] | outcome [2] | outcome [8] | max activity [7] -11.5% [at 0.5 µM, hits give low values] | outcome [3] | outcome [6] | outcome [9]

OCCCNc1nccc(-c2cc(Nc3cccc(Cl)c3)ncn2)n1
inactive: outcome [5] | outcome [2]

Cc1ccc(NC(=O)Cn2ncc(Cl)c(Cl)c2=O)cc1S(=O)(=O)N1CCCCC1
inactive: outcome [5] | outcome [2]

CCCNC(=O)Nc1ccc2c(c1)OC[C@H](C)N(Cc1ccc(-c3ccccn3)cc1)C[C@@H](C)[C@@H](OC)CN(C)C2=O
inactive: outcome [5] | outcome [2] | outcome [8] | max activity [7] 60.3% | outcome [3] | outcome [6]

COc1ccc(NC(=O)Nc2ccc3c(c2)C(=O)N([C@@H](C)CO)C[C@@H](C)[C@@H](CN(C)CC2CCCCC2)OCCCC[C@@H](C)O3)cc1
inactive: outcome [5] | outcome [2] | outcome [8] | max activity [7] -9.76% [at 4.2 µM, hits give low values] | outcome [3] | outcome [6] | outcome [9]

COc1ccc(NC(=O)Nc2ccc3c(c2)CC(=O)N([C@H](C)CO)C[C@@H](C)[C@@H](CN(C)Cc2ccc(Oc4ccccc4)cc2)O3)cc1
inactive: outcome [5] | outcome [2] | outcome [8] | max activity [7] -8.95% [at 16 µM, hits give low values] | outcome [3] | outcome [6] | outcome [9]
